# Data from PubChem BioAssay AID588382 (National Center for Advancing Translational Sciences (NCATS), 2011).
# The whole screen tested about 1,300 compounds, of which about 150 (12%) were called active. Roughly 30% stayed inconclusive and do not appear here. The sample holds actives, similar compounds and a random draw of the others, so the mix is not that of the screen. Unmarked numbers belong to inactive results. Calls come from the whole dose curve; as a rule, active = well fitted cell-killing curve with a large enough effect; inconclusive = small, poorly fitted or top-dose-only effect, or effect the other way; inactive = flat fitted curve, though single readings scatter.
# Assay: qHTS of small molecules that selectively kill Giardia lamblia: Hit Validation in HepG2 cytotox;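 note: compound exposure lasted overnight at 37 deg C; nearly all actives have a fitted effect of over 55% in size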;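 for activity change, negative = cytotoxicity: viability measured as cellular ATP by ATPLite luminescence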
# Settings: cell viability; Potency: HepG2 cytotoxicity; series mostly up to 38.3 µM; activity change, negative = cytotoxicity: at the top concentration
# Outline: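 HepG2 cells seeded and incubated overnight at 37 deg C, then 23 nL compound added by pintool and incubated overnight at 37 deg C. Viability read as ATP luminescence with ATPLite after 15 min at room temperature.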
# % is set by controls: 0 for no effect and ±100 for the full control effect; potency is the fitted concentration of half-maximal effect.
Compound,"activity change, negative = cytotoxicity",Potency
O=C(Nc1nc2ccccc2s1)c1ccc([N+](=O)[O-])o1,15.5%,
COc1ccc(-n2nc([N+](=O)[O-])c(=NCCC3=CCCCC3)n2O)cc1,1.4%,
COc1nn(C(C)C(=O)N2N=C(C(F)F)CC2(O)C(F)F)cc1[N+](=O)[O-] (stereo not drawn),10.4%,
Cc1ccccc1NC(NC(=O)OCCn1c([N+](=O)[O-])cnc1C)C(Cl)(Cl)Cl (stereo not drawn),15.1%,
O=C1NC(=S)S/C1=C\C=C\c1ccc([N+](=O)[O-])o1,,3.29 µM (active)
O=C(Cc1ccccc1)Nc1nnc(-c2cccs2)s1,-2.94%,
Cc1ccc(OCC(=O)Nc2cc(S(=O)(=O)N3CCOCC3)ccc2Cl)c([N+](=O)[O-])n1,2.02%,
CN=c1c([N+](=O)[O-])nn(-c2ccc3c(c2)OCCO3)n1O,19.2%,
O=[N+]([O-])c1ncc(Br)cc1Nc1ccccc1,14.2%,
Cc1cc(C)cc(N=c2c([N+](=O)[O-])nn(-c3cccc(Cl)c3)n2O)c1,17.1%,
O=C(Nc1ccc(N2CCCCC2)cc1)c1ccc([N+](=O)[O-])o1,,13.1 µM (active)
OCCSc1nc(-c2ccccc2)nc2ccc(F)cc12,12.9%,
CCN(CC)CCCC(C)Nc1c2ccc(Cl)cc2nc2ccc(OC)cc12 (stereo not drawn),,4.65 µM (active)
CC(Oc1ccccc1)C(=O)Nc1nnc(S(=O)(=O)N2CCCCCC2)s1 (stereo not drawn),9.3%,
Cc1cc(C(=O)COc2cccnc2[N+](=O)[O-])c(C)n1Cc1cccs1,0.566%,
COC(=O)c1ccc(Cn2cc(C(F)(F)F)cc([N+](=O)[O-])c2=O)cc1,2.05%,
CC(NC(=O)Cn1cc(Br)c([N+](=O)[O-])n1)c1ccccc1 (stereo not drawn),19%,
Cc1oc2c(c1C(=O)N1CCOCC1)C(=O)c1ccccc1C2=O,,4.65 µM (active)
N/C(=N\OC(=O)c1ccc(Cl)cc1[N+](=O)[O-])c1ccccn1,-18.8%,
O=C(/C=C/c1cccnc1)/C=C/c1cccnc1,,3.69 µM (active)
CCC(=O)Nc1nc(-c2cc([N+](=O)[O-])cs2)cs1,22.8%,
COC(=O)c1ccc(Nc2ccc3nonc3c2[N+](=O)[O-])cc1,12.5%,
CCOc1ccc(-c2c(C(=O)N/N=C/c3ccc(C)s3)nnn2-c2nonc2N)cc1,11%,
COCCn1c(C)cc(C(=O)COc2cccnc2[N+](=O)[O-])c1C,4.96%,

Compound,"activity change, negative = cytotoxicity",Potency
CC(=O)c1ccc(NC(=O)COC(=O)c2ccccc2N=Nc2ccc(N(C)C)cc2)cc1,8.9%,
Cc1ccc(CNC(=O)c2cc(-c3ccccc3C)n(CC3CC(c4cccc([N+](=O)[O-])c4)=NO3)n2)cc1 (stereo not drawn),-0.0005%,
CN(C)c1ccc(N=Nc2ccccc2C(=O)O)cc1,2.67%,
CC(C)(C)c1ccc2c(c1)OC(C(=O)N/N=C/c1ccc([N+](=O)[O-])o1)CO2 (stereo not drawn),-12.1%,
Cc1c[nH]c(=O)c([N+](=O)[O-])c1,10.6%,
CCC(C(=O)OC)n1c(-c2ccccc2)nc2ccccc2c1=O (stereo not drawn),6.81%,
COc1ccc(S(=O)(=O)N2CCCCC2)cc1NC(=O)c1ccc([N+](=O)[O-])o1,,3.29 µM (active)
O=C(NC1CCS(=O)(=O)C1)c1ccc(N2CCCCC2)c([N+](=O)[O-])c1 (stereo not drawn),20.8%,
O=C(NN1C(=O)c2ccccc2NC1c1ccc([N+](=O)[O-])o1)c1ccccc1 (stereo not drawn),-1.31%,
OCCOCCNc1ncnc2c1c(-c1ccccc1)cn2-c1ccccc1,1.82%,
Cc1ccc(CN=c2c([N+](=O)[O-])nn(-c3ccc4c(c3)OCCO4)n2O)cc1,14%,
O=[N+]([O-])c1ccc(-c2nc(C(Cl)Cl)c3ccccc3n2)cc1,16.9%,
COc1ccc2c3n([n+]([O-])c2c1)CCN=C3c1ccc(Cl)cc1,20.6%,
O=C(CNC(=O)c1ccccc1F)N/N=C/c1cc(Br)ccc1OCc1ccccc1,-8.87%,
O=C1c2ccc3c4c(ccc(c24)C(=O)N1CCCCO)C(=O)N(CCCCO)C3=O,,4.14 µM (active)
COC(=O)c1ccccc1NC(=O)N1c2ccccc2Sc2ccccc21,5.99%,
Oc1cccc(-c2nnc(-c3cccc(O)c3)nn2)c1,,3.69 µM (active)
CC(=O)c1c(C)n([O-])c2ccc(C)cc2[n+]1=O,6.07%,
O=C(O)c1cc2ccccc2c(N=Nc2cccnc2)c1O,17.4%,
O=[N+]([O-])c1nn(-c2ccccc2)n(O)c1=NCCc1ccccc1,18.6%,
Cc1ccn(-c2ccc(NC(=O)c3cccs3)cc2)n1,,9.27 µM (active)
CC(=O)c1sc(NC(=O)c2ccc(C)c(C)c2)nc1C,-14.5%,
CC(=O)N1CCN(c2ccc(NC(=O)c3ccc([N+](=O)[O-])o3)cc2Cl)CC1,,9.27 µM (active)
COc1ccc(-n2nc([N+](=O)[O-])c(=NCCc3ccc(OC)c(OC)c3)n2O)cc1,19.2%,
